Targets with a hit are over-represented here; the source holds about 7,900 in all. About 0.6% of all pairs of compound and target were hits.
compound: C1=CC=C2C(=C1)C3=NNC4=CC=CC(=C43)C2=O; test: log2 fold change, soluble protein after heating vs DMSO (PISA); higher = thermal stabilisation; K562 cells, 10 uM, 30 min; active = over 0.2 and 3.5 SD of the protein, either way, in both replicates (recomputed)
Summary of the method: (§1)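 Thermal stability values are relative to control samples and come from duplicates. They are expressed as log2 fold changes. For measurement, K562 cells (2×10^6 cells/mL) received 10 μM compound for 30 min, and aliquots were heated for 3 min over 48°C-58°C, pooled, and extracted at 4°C in PBS with 0.5% NP-40. Soluble protein, the supernatant after 21,000xg for 90 min, was quantified by TMTpro 16plex LC-MS/MS with equalised channel sums.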

UniProt P50225, sequence (P50225 whole entry, looked up): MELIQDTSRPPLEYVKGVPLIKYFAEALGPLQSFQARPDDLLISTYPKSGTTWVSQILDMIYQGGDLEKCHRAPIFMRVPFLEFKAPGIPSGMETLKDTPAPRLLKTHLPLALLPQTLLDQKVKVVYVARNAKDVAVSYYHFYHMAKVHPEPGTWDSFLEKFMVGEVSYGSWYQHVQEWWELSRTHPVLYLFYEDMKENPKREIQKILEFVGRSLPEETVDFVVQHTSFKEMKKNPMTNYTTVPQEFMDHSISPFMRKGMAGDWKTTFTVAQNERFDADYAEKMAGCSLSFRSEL
UniProt Q969G3, sequence (Q969G3 whole entry, looked up): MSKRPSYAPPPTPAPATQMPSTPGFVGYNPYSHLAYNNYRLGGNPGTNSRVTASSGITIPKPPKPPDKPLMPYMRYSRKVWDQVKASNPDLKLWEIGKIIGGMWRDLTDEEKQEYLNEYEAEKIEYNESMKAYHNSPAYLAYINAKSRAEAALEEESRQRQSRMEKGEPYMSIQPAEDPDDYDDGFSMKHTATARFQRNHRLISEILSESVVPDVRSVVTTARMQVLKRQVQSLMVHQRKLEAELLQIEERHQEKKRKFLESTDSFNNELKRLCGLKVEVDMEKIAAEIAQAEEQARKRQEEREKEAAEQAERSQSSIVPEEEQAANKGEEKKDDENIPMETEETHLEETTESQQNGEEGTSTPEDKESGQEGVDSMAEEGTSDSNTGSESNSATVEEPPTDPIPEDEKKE
UniProt Q86UE8, sequence (Q86UE8 whole entry, looked up): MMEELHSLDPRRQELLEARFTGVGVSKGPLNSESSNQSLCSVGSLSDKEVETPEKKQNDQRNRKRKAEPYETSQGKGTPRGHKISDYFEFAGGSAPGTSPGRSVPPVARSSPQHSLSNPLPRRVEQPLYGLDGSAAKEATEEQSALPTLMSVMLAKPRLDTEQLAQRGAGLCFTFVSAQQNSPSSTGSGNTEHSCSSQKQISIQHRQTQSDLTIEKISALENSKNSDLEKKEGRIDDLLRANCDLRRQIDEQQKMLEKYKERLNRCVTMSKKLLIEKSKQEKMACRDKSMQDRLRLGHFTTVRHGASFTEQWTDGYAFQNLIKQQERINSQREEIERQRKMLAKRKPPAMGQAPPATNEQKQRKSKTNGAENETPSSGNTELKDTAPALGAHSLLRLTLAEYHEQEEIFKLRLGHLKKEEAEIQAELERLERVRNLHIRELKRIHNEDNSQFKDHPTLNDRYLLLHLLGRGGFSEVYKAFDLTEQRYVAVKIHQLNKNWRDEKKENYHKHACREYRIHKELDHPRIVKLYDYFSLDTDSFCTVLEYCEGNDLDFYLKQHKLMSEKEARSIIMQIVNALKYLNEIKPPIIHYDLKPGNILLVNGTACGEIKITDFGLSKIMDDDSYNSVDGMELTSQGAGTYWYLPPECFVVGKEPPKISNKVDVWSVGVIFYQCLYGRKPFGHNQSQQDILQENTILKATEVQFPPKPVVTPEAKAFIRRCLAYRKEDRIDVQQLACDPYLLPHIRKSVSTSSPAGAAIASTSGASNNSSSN
UniProt Q08170, sequence (Q08170 whole entry, looked up): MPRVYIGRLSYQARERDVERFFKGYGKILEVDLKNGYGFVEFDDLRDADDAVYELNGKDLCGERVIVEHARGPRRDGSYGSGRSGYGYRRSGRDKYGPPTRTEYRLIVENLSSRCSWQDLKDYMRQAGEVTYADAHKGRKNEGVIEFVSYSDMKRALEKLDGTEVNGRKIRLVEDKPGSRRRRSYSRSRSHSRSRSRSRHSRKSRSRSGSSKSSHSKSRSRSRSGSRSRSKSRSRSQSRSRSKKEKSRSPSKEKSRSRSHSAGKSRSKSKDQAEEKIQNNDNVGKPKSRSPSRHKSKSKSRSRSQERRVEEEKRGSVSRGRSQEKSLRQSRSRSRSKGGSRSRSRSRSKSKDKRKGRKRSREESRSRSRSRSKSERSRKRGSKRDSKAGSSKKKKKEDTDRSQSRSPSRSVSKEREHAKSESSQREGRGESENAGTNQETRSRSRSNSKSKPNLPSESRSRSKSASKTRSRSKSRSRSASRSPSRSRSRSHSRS
UniProt Q9BSF4, sequence (Q9BSF4 whole entry, looked up): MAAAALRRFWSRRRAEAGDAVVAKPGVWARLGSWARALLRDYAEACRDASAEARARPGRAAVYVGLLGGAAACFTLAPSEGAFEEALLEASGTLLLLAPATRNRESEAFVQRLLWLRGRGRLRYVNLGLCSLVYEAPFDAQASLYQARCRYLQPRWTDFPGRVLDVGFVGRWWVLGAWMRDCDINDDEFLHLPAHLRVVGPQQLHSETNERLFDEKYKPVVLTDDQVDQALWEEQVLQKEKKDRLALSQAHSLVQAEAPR
UniProt Q6P1M0, sequence (Q6P1M0 whole entry, looked up): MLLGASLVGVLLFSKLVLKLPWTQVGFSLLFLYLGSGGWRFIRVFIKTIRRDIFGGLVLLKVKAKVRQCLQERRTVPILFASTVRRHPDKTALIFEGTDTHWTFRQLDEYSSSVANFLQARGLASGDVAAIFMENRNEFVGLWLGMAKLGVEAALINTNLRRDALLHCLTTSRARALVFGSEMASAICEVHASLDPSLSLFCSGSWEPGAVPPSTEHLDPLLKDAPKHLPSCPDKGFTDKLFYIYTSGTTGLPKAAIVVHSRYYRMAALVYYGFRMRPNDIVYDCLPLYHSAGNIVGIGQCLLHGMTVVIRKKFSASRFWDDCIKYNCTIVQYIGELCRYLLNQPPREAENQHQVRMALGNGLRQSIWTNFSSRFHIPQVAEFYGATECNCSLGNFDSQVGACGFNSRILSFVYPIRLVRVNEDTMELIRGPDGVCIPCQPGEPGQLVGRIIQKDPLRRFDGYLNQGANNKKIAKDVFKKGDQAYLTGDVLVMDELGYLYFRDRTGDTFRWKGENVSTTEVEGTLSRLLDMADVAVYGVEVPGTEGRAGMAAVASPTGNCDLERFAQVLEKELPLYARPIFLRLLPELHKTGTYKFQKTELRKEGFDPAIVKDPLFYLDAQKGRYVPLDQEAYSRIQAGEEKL
UniProt Q13247, sequence (Q13247 whole entry, looked up): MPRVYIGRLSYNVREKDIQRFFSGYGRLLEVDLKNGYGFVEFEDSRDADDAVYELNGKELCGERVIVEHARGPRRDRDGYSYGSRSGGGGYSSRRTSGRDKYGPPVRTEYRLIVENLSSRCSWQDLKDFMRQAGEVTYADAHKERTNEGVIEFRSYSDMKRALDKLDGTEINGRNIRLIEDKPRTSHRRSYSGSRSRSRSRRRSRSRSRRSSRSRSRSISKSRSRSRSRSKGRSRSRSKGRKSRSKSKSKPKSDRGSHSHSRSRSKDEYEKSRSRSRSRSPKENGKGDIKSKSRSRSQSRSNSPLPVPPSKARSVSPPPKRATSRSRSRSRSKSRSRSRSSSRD
UniProt Q8N1F8, sequence (Q8N1F8 whole entry, looked up): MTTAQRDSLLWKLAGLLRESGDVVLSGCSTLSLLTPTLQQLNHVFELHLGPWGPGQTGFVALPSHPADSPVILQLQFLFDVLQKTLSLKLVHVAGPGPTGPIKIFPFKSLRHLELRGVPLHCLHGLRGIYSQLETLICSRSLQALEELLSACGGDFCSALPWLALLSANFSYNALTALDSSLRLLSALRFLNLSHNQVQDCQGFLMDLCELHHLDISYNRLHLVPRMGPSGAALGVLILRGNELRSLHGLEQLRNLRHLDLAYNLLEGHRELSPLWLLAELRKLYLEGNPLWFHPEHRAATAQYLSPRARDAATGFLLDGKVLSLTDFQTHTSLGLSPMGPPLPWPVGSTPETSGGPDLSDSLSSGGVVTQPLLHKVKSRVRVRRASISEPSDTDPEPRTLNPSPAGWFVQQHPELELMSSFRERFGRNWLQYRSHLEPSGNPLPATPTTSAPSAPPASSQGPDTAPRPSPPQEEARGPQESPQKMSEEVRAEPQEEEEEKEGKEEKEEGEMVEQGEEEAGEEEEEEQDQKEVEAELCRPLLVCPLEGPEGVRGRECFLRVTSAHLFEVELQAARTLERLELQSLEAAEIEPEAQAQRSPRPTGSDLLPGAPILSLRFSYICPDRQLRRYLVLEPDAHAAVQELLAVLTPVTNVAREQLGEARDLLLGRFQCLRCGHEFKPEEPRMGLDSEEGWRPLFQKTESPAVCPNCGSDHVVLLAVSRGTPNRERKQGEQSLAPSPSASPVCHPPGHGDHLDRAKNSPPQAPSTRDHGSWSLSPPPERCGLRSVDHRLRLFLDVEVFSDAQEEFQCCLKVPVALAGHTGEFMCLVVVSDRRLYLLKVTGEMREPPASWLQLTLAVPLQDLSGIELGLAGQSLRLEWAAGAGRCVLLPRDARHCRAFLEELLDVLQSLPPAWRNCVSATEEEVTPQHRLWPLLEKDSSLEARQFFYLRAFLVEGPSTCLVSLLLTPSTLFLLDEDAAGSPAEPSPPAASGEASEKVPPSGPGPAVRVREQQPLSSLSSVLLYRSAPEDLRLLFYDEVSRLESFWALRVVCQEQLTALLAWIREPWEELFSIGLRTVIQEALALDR
UniProt Q969X1, sequence (Q969X1 whole entry, looked up): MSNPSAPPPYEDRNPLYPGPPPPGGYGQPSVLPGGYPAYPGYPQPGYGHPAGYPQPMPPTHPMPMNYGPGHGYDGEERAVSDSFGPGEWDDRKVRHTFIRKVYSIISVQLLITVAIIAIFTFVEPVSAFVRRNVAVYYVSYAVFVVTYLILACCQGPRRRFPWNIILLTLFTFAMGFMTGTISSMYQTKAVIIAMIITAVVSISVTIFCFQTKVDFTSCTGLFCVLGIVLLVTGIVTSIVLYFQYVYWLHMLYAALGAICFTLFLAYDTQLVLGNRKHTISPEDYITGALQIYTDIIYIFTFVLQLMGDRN
UniProt Q96DI7, sequence (Q96DI7 whole entry, looked up): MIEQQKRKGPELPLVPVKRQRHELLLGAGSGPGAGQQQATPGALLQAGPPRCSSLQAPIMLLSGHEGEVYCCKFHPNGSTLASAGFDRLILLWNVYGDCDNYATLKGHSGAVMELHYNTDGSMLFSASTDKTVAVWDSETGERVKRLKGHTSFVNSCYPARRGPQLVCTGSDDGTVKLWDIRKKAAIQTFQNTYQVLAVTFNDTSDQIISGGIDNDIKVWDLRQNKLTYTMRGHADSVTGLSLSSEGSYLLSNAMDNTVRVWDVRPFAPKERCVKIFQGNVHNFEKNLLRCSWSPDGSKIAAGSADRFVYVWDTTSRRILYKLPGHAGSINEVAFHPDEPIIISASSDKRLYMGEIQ

Row | Target | log2 fold change
1 | SMCHD1 (UniProt A6NHR9) | -0.422 (inactive)
2 | SP3 (UniProt Q02447) | -0.066 (inactive)
3 | TBC1D20 isoform 3 (UniProt Q96BZ9) | -0.048 (inactive)
4 | TIMM29 (UniProt Q9BSF4) | -0.024 (inactive)
5 | SMARCE1 (UniProt Q969G3) | -0.057 (inactive)
6 | SRSF6 (UniProt Q13247) | -0.251 (inactive)
7 | SRSF4 (UniProt Q08170) | -0.109 (inactive)
8 | SULT1A1 (UniProt P50225) | 0.396 (active)
9 | SLC27A4 (UniProt Q6P1M0) | 0.061 (inactive)
10 | SSB (UniProt P05455) | -0.169 (inactive)
11 | TLK2 isoform 2 (UniProt Q86UE8) | 0 (inactive)
12 | TMBIM1 (UniProt Q969X1) | -0.069 (inactive)
13 | STK11IP (UniProt Q8N1F8) | -0.062 (inactive)

compound: C1CCN(C1)C(=O)NC2=CC=CC(=C2)NC3=NC=C(C(=N3)NCCC4=CN=CN4)Br; test: as above
Summary of the method: as §1

Row | Target | log2 fold change
14 | STK38 (UniProt Q15208) | -0.025 (inactive)
15 | TBC1D24 (UniProt Q9ULP9) | 0.042 (inactive)
16 | TAOK3 (UniProt Q9H2K8) | -0.044 (inactive)
17 | SP100 isoform 4 (UniProt P23497) | -0.001 (inactive)
18 | SLC35B4 (UniProt Q969S0) | -0.015 (inactive)
19 | TBRG4 (UniProt Q969Z0) | -0.07 (inactive)
20 | TIMM10B (UniProt Q9Y5J6) | -0.143 (inactive)
21 | SMIM20 isoform 2 (UniProt Q8N5G0) | -0.016 (inactive)
22 | SPTBN4 (UniProt Q9H254) | 0.066 (inactive)
23 | TGFBI (UniProt Q15582) | -0.037 (inactive)
24 | STARD3NL (UniProt O95772) | -0.013 (inactive)
25 | TJP1 (UniProt Q07157) | -0.03 (inactive)
26 | TANGO6 (UniProt Q9C0B7) | -0.026 (inactive)
27 | TANK (UniProt Q92844) | 0.014 (inactive)
28 | SRC isoform 2 (UniProt P12931) | -0.073 (inactive)
29 | SUOX (UniProt P51687) | 0.013 (inactive)
30 | SNRNP40 (UniProt Q96DI7) | 0 (inactive)

Row | Target | log2 fold change
31 | SNX11 (UniProt Q9Y5W9) | -0.079 (inactive)
32 | TIMM13 (UniProt Q9Y5L4) | -0.025 (inactive)
33 | TATDN2 (UniProt Q93075) | -0.121 (inactive)
34 | SLC35F6 (UniProt Q8N357) | -0.057 (inactive)
35 | SMCHD1 (UniProt A6NHR9) | -0.153 (inactive)
36 | SP3 (UniProt Q02447) | -0.065 (inactive)
37 | SYK (UniProt P43405) | -0.042 (inactive)
38 | TIMM29 (UniProt Q9BSF4) | 0.037 (inactive)
39 | SMARCE1 (UniProt Q969G3) | 0.075 (inactive)
40 | SRSF6 (UniProt Q13247) | 0.09 (inactive)
41 | SRSF4 (UniProt Q08170) | 0.007 (inactive)
42 | SULT1A1 (UniProt P50225) | -0.111 (inactive)
43 | SLC27A4 (UniProt Q6P1M0) | -0.017 (inactive)
44 | SSB (UniProt P05455) | -0.151 (inactive)
45 | TLK2 isoform 2 (UniProt Q86UE8) | 0.017 (inactive)
46 | TMBIM1 (UniProt Q969X1) | 0.172 (inactive)
47 | STK11IP (UniProt Q8N1F8) | 0.042 (inactive)

compound: C1CN(CCC1(CC2=CC=C(C=C2)Cl)N)C3=NC=NC4=C3C=CN4; test: as above
Summary of the method: as §1

Row | Target | log2 fold change
48 | STK38 (UniProt Q15208) | -0.05 (inactive)
49 | TBC1D24 (UniProt Q9ULP9) | 0.157 (inactive)
50 | TAOK3 (UniProt Q9H2K8) | 0.007 (inactive)
51 | SP100 isoform 4 (UniProt P23497) | 0.035 (inactive)
52 | SLC35B4 (UniProt Q969S0) | -0.231 (inactive)
53 | TBRG4 (UniProt Q969Z0) | -0.036 (inactive)
54 | TIMM10B (UniProt Q9Y5J6) | -0.051 (inactive)
55 | SMIM20 isoform 2 (UniProt Q8N5G0) | -0.06 (inactive)
56 | SPTBN4 (UniProt Q9H254) | -0.05 (inactive)
57 | TGFBI (UniProt Q15582) | 0.029 (inactive)
58 | STARD3NL (UniProt O95772) | 0.015 (inactive)
59 | TJP1 (UniProt Q07157) | -0.035 (inactive)
60 | TANGO6 (UniProt Q9C0B7) | 0 (inactive)
61 | TANK (UniProt Q92844) | 0.01 (inactive)
62 | SRC isoform 2 (UniProt P12931) | -0.025 (inactive)
63 | SUOX (UniProt P51687) | 0.087 (inactive)
64 | SNRNP40 (UniProt Q96DI7) | 0.008 (inactive)

Row | Target | log2 fold change
65 | SNX11 (UniProt Q9Y5W9) | 0.071 (inactive)
66 | TIMM13 (UniProt Q9Y5L4) | -0.006 (inactive)
67 | TATDN2 (UniProt Q93075) | 0.06 (inactive)
68 | SLC35F6 (UniProt Q8N357) | 0.122 (inactive)
69 | SMCHD1 (UniProt A6NHR9) | -0.564 (active)
70 | SP3 (UniProt Q02447) | -0.1 (inactive)
71 | SYK (UniProt P43405) | 0.074 (inactive)
72 | TIMM29 (UniProt Q9BSF4) | 0.011 (inactive)
73 | SMARCE1 (UniProt Q969G3) | -0.127 (inactive)
74 | SRSF6 (UniProt Q13247) | -0.154 (inactive)
75 | SRSF4 (UniProt Q08170) | -0.254 (inactive)
76 | SULT1A1 (UniProt P50225) | 0.012 (inactive)
77 | SLC27A4 (UniProt Q6P1M0) | 0.062 (inactive)
78 | SSB (UniProt P05455) | -0.03 (inactive)
79 | TLK2 isoform 2 (UniProt Q86UE8) | -0.048 (inactive)
80 | TMBIM1 (UniProt Q969X1) | 0.049 (inactive)
81 | STK11IP (UniProt Q8N1F8) | -0.01 (inactive)
